Measurements taken from the supplement of paper PMC10849652.
The full data set covers some 8,800 targets. This sample favours those with a hit. About 0.5% of all pairs of compound and target were hits.

Key:
Assay in all cases: log2 fold change, soluble protein after heating vs DMSO (PISA); higher = thermal stabilisation; K562 lysate, 10 uM; active = over 0.2 and 3.5 SD of the protein, either way, in both replicates (recomputed)
erlotinib = compound: C#Cc1cccc(Nc2ncnc3cc(OCCOC)c(OCCOC)cc23)c1 [erlotinib]
How it was run: (§1)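 Thermal stability, expressed as log-two fold change relative to solvent controls, is given from duplicates. Crude K562 extract in PBS pH 7.4 with 1 mM MgCl2, at 1 mg/mL protein, was treated with 10 μM compound for 30 min and heated in aliquots for 3 min across 48°C-58°C. After pooling, adjustment to 0.5% NP-40 at 4°C and centrifugation at 21,000xg for 90 min, supernatant protein was measured by TMTpro 16plex LC-MS/MS with channel sums equalised.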

[1] = compound: C/C(=N\NC(=O)C1=CC(=CC=C1)S(=O)(=O)N2CCOCC2)/C3=C(C=CC(=C3)Cl)O
How it was run: as §1

[2] = compound: C1=CC(=CC=C1C2=NC3=C(N2)C=C(C=C3)C(=O)N)OC4=CC=C(C=C4)Cl
How it was run: as §1

[3] = compound: C1=CC2=C(C=CC(=C2)/C=C\3/C(=O)NC(=NCC4=CC=CS4)S3)N=C1
How it was run: as §1

[4] = compound: C1=CC=C(C=C1)C2=NC(=C(N2)C3=CC=NC=C3)C4=CC(=C(C=C4)Cl)O
How it was run: as §1

[5] = compound: C1=CC=C2C(=C1)C3=NNC4=CC=CC(=C43)C2=O
How it was run: as §1

[6] = compound: C1CCN(C1)C(=O)NC2=CC=CC(=C2)NC3=NC=C(C(=N3)NCCC4=CN=CN4)Br
How it was run: as §1

[7] = compound: C1CN(CCC1(CC2=CC=C(C=C2)Cl)N)C3=NC=NC4=C3C=CN4
How it was run: as §1

IRAK-1-4 Inhibitor I = compound: C1COCCN1CCN2C3=CC=CC=C3N=C2NC(=O)C4=CC(=CC=C4)[N+](=O)[O-] [IRAK-1-4 Inhibitor I]
How it was run: as §1

ralimetinib = compound: CC(C)(C)Cn1c(N)nc2ccc(-c3[nH]c(C(C)(C)C)nc3-c3ccc(F)cc3)nc21 [ralimetinib]
How it was run: as §1

[8] = compound: CC(C)(O)CC(=O)NCCn1ccc2ncnc(Nc3ccc(Oc4cccc(C(F)(F)F)c4)c(Cl)c3)c21
How it was run: as §1

[9] = compound: CC(C)C1=C2N=C(C=C(N2N=C1)NCC3=CC=CC=C3)NCCCCCCN
How it was run: as §1

[10] = compound: CC1=C(C(CC(=O)N1)C2=CC=C(C=C2)C(F)(F)F)C(=O)NC3=C(C=C4C(=C3)C=NN4)F
How it was run: as §1

[11] = compound: CC1=C(C2=C(C=C1)C(=O)C3=CC=CC=C3N2CCCN)C
How it was run: as §1

[12] = compound: CC1=C(C=C(C=C1)NC(=O)C2=CC(=CC=C2)C(C)(C)C#N)NC3=CC4=C(C=C3)N=CN(C4=O)C
How it was run: as §1

[13] = compound: CC1=C(C=C(C=C1)NC(=O)C2=CC(=CC=C2)N(C)C)NC(=O)C3=CC=C(C=C3)O
How it was run: as §1

[14] = compound: C1=CC2=NC=CN=C2C=C1/C=C/3\C(=O)NC(=O)S3
How it was run: as §1

ibrutinib = compound: C=CC(=O)N1CCC[C@@H](n2nc(-c3ccc(Oc4ccccc4)cc3)c3c(N)ncnc32)C1 [ibrutinib]
How it was run: as §1

[15] = compound: CC(=O)c1cnc2ccc(-c3cc(Cl)c(O)c(Cl)c3)nc2c1N[C@H]1CC[C@H](CN(C)C)CC1
How it was run: as §1

[16] = compound: CC1=CC=C(C=C1)SC2=C3C=C(SC3=CN=C2)C(=O)N
How it was run: as §1

Measured: log2 fold change

RNF2 (UniProt Q99496)
inactive: erlotinib 0.061 | [1] -0.088 | [2] -0.031 | [3] 0.036 | [4] 0.002 | [5] -0.01 | [6] 0.048 | [7] -0.037 | IRAK-1-4 Inhibitor I -0.039 | ralimetinib -0.053 | [8] -0.01 | [9] 0.017 | [10] 0.009 | [11] -0.081 | [12] -0.048 | [13] 0.024

RUFY2 isoform 1 (UniProt Q8WXA3)
UniProt Q8WXA3, sequence (Q8WXA3 whole entry, looked up): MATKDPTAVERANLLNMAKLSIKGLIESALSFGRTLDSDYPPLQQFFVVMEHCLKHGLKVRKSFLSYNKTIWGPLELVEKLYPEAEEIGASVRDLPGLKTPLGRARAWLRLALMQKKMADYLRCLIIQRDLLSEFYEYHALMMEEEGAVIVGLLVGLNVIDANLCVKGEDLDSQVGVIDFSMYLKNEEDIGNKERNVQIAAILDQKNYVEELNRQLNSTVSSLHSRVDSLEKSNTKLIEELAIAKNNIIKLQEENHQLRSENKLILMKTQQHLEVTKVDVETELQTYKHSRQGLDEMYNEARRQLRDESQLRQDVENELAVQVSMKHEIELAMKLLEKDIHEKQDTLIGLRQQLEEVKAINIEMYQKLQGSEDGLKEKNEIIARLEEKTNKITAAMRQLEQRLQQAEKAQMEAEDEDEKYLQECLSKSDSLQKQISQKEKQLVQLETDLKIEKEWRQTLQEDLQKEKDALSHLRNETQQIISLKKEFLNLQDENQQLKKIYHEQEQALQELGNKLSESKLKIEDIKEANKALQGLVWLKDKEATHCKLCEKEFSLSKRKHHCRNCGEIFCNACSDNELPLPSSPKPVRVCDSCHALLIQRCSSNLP
inactive: [1] -0.117 | [3] 0.02 | [14] 0.016 | [4] -0.099 | [5] 0 | [6] -0.01 | [7] 0.041 | IRAK-1-4 Inhibitor I 0.05 | ibrutinib 0.068 | ralimetinib -0.031 | [8] 0.005 | [10] -0.118 | [12] -0.101 | [13] -0.033

RDH11 (UniProt Q8TC12)
UniProt Q8TC12, sequence (Q8TC12 whole entry, looked up): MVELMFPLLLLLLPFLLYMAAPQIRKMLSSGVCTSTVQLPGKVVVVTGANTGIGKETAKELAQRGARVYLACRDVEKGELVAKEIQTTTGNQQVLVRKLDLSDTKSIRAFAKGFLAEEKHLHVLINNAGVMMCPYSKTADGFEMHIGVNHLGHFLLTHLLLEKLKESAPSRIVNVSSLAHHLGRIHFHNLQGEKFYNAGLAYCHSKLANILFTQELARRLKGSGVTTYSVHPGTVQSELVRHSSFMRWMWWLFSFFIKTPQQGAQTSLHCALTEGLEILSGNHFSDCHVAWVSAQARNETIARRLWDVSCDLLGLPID
inactive: erlotinib 0.018 | [1] 0.087 | [2] -0.02 | [3] 0.015 | [4] 0.006 | [5] -0.065 | [6] -0.037 | [7] 0.063 | IRAK-1-4 Inhibitor I 0.012 | [15] -0.021 | ralimetinib 0.005 | [8] -0.043 | [9] 0.068 | [10] -0.013 | [11] -0.039 | [12] -0.037 | [13] -0.039 | [16] -0.111

SERAC1 (UniProt Q96JX3)
UniProt Q96JX3, sequence (Q96JX3 whole entry, looked up): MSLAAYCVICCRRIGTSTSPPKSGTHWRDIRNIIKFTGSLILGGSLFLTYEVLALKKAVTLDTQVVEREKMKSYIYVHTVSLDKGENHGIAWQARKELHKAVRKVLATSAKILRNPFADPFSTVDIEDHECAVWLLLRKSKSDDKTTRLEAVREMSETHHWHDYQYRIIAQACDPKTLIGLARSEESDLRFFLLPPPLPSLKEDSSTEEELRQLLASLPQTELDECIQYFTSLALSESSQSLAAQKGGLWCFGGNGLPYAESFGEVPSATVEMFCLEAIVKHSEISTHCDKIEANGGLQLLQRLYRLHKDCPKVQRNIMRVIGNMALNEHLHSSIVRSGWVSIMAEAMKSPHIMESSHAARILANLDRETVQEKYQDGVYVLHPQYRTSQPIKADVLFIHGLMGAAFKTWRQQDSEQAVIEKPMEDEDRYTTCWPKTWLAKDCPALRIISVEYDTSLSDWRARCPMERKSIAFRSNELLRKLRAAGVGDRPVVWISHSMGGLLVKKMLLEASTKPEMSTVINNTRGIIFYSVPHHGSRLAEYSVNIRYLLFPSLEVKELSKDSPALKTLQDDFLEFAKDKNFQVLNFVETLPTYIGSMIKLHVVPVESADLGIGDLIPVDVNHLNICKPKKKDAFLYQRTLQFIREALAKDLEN
inactive: erlotinib 0.004 | [2] -0.235 | [14] -0.014 | [6] 0.123 | [7] 0.056 | ibrutinib 0.066 | [9] -0.115 | [10] 0.051 | [11] -0.193

RALGAPB isoform 3 (UniProt Q86X10)
inactive: [14] -0.146 | [6] -0.119 | [7] 0 | ibrutinib 0.106 | [11] -0.087

RNF24 isoform 2 (UniProt Q9Y225)
UniProt Q9Y225, sequence (Q9Y225 whole entry, looked up): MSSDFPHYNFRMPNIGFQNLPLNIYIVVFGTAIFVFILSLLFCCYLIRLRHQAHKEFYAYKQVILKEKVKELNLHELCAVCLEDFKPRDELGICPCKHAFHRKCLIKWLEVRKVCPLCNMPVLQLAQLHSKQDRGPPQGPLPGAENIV
inactive: erlotinib -0.146 | [2] -0.053 | [14] 0.083 | ibrutinib -0.051 | [9] 0.33 | [10] -0.026 | [12] 0.092

RYR1 (UniProt P21817)
inactive: erlotinib -0.077 | [2] -0.174 | [14] 0.012 | [4] -0.025 | [6] -0.029 | [7] -0.057 | IRAK-1-4 Inhibitor I -0.003 | ibrutinib 0.091 | [15] 0.008 | ralimetinib -0.028 | [8] -0.012 | [9] -0.088 | [11] -0.014 | [12] 0.195 | [13] -0.032 | [16] 0.013

SATB2 (UniProt Q9UPW6)
UniProt Q9UPW6, sequence (Q9UPW6 whole entry, looked up): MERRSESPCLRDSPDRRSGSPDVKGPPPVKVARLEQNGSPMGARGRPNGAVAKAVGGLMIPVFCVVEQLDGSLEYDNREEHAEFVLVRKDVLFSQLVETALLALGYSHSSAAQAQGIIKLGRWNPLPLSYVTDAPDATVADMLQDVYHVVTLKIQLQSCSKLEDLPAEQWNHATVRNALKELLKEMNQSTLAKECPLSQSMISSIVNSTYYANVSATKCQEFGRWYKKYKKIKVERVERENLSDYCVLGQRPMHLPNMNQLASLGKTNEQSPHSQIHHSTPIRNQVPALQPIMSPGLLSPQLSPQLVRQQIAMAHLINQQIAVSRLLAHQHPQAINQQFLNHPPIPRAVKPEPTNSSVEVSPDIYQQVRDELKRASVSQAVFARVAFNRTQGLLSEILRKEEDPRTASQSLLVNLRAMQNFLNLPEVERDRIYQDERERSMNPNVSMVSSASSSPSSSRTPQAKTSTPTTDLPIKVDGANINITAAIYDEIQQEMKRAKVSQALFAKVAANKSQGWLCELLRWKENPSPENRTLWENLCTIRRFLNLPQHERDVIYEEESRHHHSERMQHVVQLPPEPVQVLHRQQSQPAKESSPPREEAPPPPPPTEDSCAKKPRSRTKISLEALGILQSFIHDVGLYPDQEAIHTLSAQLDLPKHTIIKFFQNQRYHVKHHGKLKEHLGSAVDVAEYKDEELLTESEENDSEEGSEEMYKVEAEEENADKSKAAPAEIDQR
inactive: erlotinib -0.019 | [1] -0.044 | [2] 0.022 | [3] -0.01 | [4] -0.006 | [5] 0.031 | [6] -0.033 | [7] 0.009 | IRAK-1-4 Inhibitor I 0.027 | [15] -0.005 | ralimetinib 0.037 | [8] -0.004 | [9] -0.029 | [10] -0.007 | [11] -0.023 | [12] -0.027 | [13] 0.002 | [16] 0.047

RHOU (UniProt Q7L0Q8)
inactive: erlotinib -0.052 | [1] 0.07 | [2] -0.096 | [3] -0.054 | [4] 0.002 | [5] 0.061 | [6] -0.006 | [7] 0.03 | IRAK-1-4 Inhibitor I -0.089 | [15] -0.007 | ralimetinib 0.057 | [8] 0.009 | [9] 0.066 | [10] 0.012 | [11] 0.015 | [12] -0.003 | [13] 0.019 | [16] 0.045

RMI2 (UniProt Q96E14)
UniProt Q96E14, sequence (Q96E14 whole entry, looked up): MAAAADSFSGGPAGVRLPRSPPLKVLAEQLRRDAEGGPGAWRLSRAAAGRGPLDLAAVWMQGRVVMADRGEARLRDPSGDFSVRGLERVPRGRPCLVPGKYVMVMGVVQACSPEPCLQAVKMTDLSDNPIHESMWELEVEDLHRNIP
inactive: erlotinib 0.051 | [1] -0.246 | [2] -0.121 | [3] 0.206 | [4] 0.002 | [5] -0.121 | [6] -0.044 | [7] 0.117 | IRAK-1-4 Inhibitor I 0.054 | ralimetinib -0.061 | [8] 0.007 | [9] -0.032 | [11] 0.021 | [12] 0.011 | [13] 0.039

ROBO2 isoform 3 (UniProt Q9HCK4)
UniProt Q9HCK4, sequence (Q9HCK4 whole entry, looked up): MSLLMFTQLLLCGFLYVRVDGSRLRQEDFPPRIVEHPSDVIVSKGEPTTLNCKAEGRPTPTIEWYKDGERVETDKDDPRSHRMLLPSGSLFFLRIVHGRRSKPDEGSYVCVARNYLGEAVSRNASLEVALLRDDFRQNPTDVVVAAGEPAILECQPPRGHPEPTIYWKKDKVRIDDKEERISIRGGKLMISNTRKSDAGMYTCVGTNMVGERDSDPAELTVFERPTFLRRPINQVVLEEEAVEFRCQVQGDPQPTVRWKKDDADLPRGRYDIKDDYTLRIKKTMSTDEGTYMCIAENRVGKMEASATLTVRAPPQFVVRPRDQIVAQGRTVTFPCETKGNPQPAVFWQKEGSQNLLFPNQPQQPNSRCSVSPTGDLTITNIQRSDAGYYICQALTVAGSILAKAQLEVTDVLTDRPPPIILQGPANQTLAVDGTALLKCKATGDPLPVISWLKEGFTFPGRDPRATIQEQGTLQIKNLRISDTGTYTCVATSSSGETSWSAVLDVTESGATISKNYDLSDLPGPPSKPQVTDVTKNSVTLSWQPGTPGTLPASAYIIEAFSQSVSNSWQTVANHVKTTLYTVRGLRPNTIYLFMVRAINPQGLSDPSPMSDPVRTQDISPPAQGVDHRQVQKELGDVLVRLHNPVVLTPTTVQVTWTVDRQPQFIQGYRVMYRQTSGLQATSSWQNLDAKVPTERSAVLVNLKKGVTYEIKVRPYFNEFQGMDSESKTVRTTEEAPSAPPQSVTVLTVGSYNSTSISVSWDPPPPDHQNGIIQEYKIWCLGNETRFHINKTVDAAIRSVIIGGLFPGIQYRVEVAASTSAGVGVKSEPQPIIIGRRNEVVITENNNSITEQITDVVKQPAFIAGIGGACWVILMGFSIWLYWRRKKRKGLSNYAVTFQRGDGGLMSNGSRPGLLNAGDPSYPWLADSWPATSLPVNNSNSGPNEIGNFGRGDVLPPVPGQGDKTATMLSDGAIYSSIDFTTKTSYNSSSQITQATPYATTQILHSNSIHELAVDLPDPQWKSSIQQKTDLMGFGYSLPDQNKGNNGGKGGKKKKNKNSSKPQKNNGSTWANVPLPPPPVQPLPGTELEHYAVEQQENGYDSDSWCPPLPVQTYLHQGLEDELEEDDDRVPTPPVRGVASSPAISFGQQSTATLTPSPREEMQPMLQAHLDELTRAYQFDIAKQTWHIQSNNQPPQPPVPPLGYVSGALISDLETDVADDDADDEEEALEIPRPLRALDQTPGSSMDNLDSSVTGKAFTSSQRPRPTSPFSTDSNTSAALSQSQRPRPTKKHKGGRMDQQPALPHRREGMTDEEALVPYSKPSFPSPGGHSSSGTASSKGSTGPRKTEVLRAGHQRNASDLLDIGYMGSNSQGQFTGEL
inactive: erlotinib 0.042 | [2] -0.013 | [4] 0.008 | IRAK-1-4 Inhibitor I -0.062 | [15] -0.015 | ralimetinib 0.103 | [8] -0.287 | [9] -0.045 | [12] 0.022 | [13] 0.177 | [16] -0.053

RNASEH2B, A0A1B0GUE7
inactive: [15] -0.017 | [10] -0.12 | [16] 0.09

RNF170 (UniProt Q96K19)
UniProt Q96K19, sequence (Q96K19 whole entry, looked up): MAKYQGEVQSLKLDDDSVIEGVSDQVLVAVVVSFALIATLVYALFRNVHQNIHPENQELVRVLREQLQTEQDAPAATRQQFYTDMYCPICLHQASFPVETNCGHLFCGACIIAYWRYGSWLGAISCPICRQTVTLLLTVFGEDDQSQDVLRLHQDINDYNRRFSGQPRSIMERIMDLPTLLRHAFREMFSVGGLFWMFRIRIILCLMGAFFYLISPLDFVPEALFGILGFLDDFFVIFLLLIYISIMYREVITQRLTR
inactive: erlotinib 0.062 | [1] -0.018 | [2] -0.125 | [3] 0.136 | [14] 0.032 | [5] -0.577 | ibrutinib -0.006 | [15] 0.107 | [9] 0.084 | [10] 0.302 | [11] -0.035 | [16] -0.036

RAD54L (UniProt Q92698)
UniProt Q92698, sequence (Q92698 whole entry, looked up): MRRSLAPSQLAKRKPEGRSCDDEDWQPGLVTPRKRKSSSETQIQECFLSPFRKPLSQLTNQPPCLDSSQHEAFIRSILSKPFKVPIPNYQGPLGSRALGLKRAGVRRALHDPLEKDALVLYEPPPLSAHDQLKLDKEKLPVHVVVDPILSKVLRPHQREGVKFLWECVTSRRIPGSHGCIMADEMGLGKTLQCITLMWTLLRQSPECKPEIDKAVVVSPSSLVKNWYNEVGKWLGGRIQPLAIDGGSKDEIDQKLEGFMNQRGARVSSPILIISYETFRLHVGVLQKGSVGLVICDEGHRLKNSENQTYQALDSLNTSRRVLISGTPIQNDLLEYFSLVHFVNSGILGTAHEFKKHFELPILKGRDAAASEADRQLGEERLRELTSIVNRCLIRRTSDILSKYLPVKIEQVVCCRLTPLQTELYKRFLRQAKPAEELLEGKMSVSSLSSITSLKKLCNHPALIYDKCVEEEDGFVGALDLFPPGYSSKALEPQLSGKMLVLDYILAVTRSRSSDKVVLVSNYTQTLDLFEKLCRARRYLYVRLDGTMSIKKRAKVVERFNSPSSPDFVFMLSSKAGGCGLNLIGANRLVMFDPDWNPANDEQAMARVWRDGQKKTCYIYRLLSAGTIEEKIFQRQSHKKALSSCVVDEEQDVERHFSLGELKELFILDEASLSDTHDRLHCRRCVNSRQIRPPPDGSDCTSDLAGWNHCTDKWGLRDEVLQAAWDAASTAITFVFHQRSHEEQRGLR
inactive: erlotinib -0.026 | [2] -0.005 | [14] -0.072 | [4] -0.071 | IRAK-1-4 Inhibitor I 0.02 | ibrutinib -0.081 | [15] 0.035 | ralimetinib -0.062 | [8] -0.224 | [9] 0.085 | [10] 0 | [11] 0.039 | [13] 0.054 | [16] 0.059
